# Apoferritin bind – binds horse apoferritin like a general anesthetic; apoferritin/1-aminoanthracene competitive binding, fluorescence; Potency, µM (doses to about 77.5 µM), for the others: at the top dose activity change, negative = displacement, actives largely listed as inhibitors; 350,000 tested, 0.074% active; note: % is set by controls: 0 for no effect and ±100 for the full control effect; nearly all actives have a fitted effect of over 20% in size
# Target sequence (P02791 2-175 limits assumed): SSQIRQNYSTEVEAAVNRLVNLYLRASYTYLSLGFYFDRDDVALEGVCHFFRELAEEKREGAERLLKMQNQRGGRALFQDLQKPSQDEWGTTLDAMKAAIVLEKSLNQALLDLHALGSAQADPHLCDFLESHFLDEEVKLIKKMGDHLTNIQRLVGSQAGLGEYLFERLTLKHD
#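 Horse-spleen apoferritin (10 uM) was mixed with 50% saturated 1-aminoanthracene in PBS, exposed to compounds for 10 min at room temperature, and read for fluorescence (ex 380 nm, em 535 nm). Competitive displacement was fitted with a four-parameter Hill equation.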
# Epigenetic reg – derepresses silenced GFP reporter in murine cells | murine LDR cells, GFP reporter derepression, 30 h | Potency, µM (series often up to 53.9 µM), inactives show top-dose GFP activation, usual class: activators | 280,000 tested, 0.2% active | AID 1865; note: % of control where 0% means no effect; nearly all actives have a fitted effect of over 60% in size
#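 In this reporter-derepression format, murine cells bearing a silenced integrated CMV-GFP locus incubate with test compound (30 h, 37 C), then are washed and imaged; fluorescent objects of 20–120 um count as induced cells.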
# TSG101-PTAP inh – blocks PTAP/TSG101 interaction to inhibit HIV-1 budding; Fluorescence polarization, FITC-PTAP peptide / Tsg101 binding; Potency, µM (highest dose often 115 µM), for inactives: top-dose activity change, negative = inhibition, usual class: inhibitors; AID 493005; Q99816; 340,000 tested, under 10 active; active = well fitted inhibition curve with a large enough effect in the main read-out, with a control signal flat, not every such curve was filed as active; inconclusive = small, poorly fitted or top-dose-only effect, or effect the other way, or a change in a side signal; inactive = no such curve, though single readings can be large or run the other way; note: % of control where 0% means no effect
# Target sequence (Q99816 whole entry, looked up): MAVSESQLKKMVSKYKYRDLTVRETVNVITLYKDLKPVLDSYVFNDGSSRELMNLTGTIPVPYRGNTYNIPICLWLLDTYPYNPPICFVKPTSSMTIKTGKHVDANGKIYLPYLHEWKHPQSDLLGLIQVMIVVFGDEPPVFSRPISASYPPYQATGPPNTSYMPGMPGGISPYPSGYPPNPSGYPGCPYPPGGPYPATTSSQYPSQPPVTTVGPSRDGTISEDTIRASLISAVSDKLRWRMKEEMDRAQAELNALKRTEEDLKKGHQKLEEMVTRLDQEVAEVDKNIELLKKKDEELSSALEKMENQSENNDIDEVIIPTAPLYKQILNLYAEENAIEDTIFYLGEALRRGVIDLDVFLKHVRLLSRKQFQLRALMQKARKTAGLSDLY
#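 Steps: Tsg101 binding domain dispensed (10 uM final), compounds pinned in DMSO, FITC-labeled PTAP-motif peptide added (50 nM final); after 20 min binding at room temperature, polarization measured.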
# HTT cytoprotect – cytoprotection in Huntington HTT-Q103 PC12 cell model | PC12 HTT-Q103 induced, cytoprotection, ATP luminescence, 40 h | Potency, µM (top dose mostly 56.4 µM), inactives show cytoprotection (ATP increase), actives largely listed as activators | 230,000 tested, 0.14% active; note: % of control where 0% means no effect; nearly all actives have a fitted effect of over 45% in size
#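 ATP quantification (ATPlite) reports survival of PC12 cells in which tebufenozide, 100 nM final, switches on Htt exon 1 with 103 glutamines linked to GFP; compounds are titrated.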
# HTT aggregate – mutant huntingtin aggregation inhibition. PC12 HttQ103-GFP aggregates, Acumen cytometry, 40 h. Potency, µM (top dose mostly 46.1 µM), for inactives: top-dose activity change, negative = inhibition, hits mostly inhibitors. 220,000 tested, 1.1% active. AID 1688; note: % is set by controls: 0 for no effect and ±100 for the full control effect; nearly all actives have a fitted effect of over 60% in size
#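 PC12/HTTQ103-GFP, ecdysone-inducible; teb 100 nM; cpd qHTS titration; GFP aggregates read on laser cytometer, Ex 488/Em 500-530 nm.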
# PINK1 modulator – PINK1 expression modulation | PINK1 immunofluorescence, high-content cytometry, 24 h | Potency, µM (doses to about 76.6 µM), inactives show at the highest dose activation (PINK1 increase), hits mostly activators | 410,000 tested, 0.2% active | AID 624263; active = well fitted activation curve with a large enough effect; inconclusive = small, poorly fitted or top-dose-only effect; cell line not stated here; note: % of control where 0% means no effect; nearly all actives have a fitted effect of over 65% in size
#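 PINK1 protein, normally rapidly degraded, was detected by immunofluorescence after 24 hour compound treatment of a stable cell line. Titration data (5 concentrations) came from laser-scanning cytometry, with CCCP-treated wells as controls.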
# Numbers without * were called inactive; i = inactive; ? = inconclusive; · = no result given; [ ] = remark or other dose. Shown is part of a subset that was picked to be rich in hits. Unless noted, calls come from the whole dose curve; as a rule, active = well fitted curve in the direction sought with a large enough effect; inconclusive = small, poorly fitted or top-dose-only effect, or another doubt; inactive = no such curve, though single readings can be large; an effect the other way counts as inactive or inconclusive. Potency is the fitted concentration of half-maximal effect.
SMILES,Apoferritin bind,Epigenetic reg,TSG101-PTAP inh,HTT cytoprotect,HTT aggregate,PINK1 modulator
O=S(=O)(c1ccc(F)cc1)N1CCC(n2c(C(F)(F)F)nc3cccnc32)CC1,-0.8%,-1.8%,·,·,·,0.2%
CCN(CC)C(=O)c1sc(NC(=O)c2ccc(C)c([N+](=O)[O-])c2)c(C#N)c1C,-7.9%,-1.4%,-0.2%,-45.2%,12.6µM*,25.4%
Cc1c(C(=O)N2CC3CCC2C3)sc2ncnc(NCCc3c[nH]c4ccccc34)c12 (centres undefined),·,·,·,·,·,-0.2%
CCOC(=O)c1sc(NC(=O)CSc2n[nH]c(-c3ccccc3)n2)c(C#N)c1C,-2.9%,-1.9%,-2.6%,0.7%[10 µM],20µM*,15.8µM*
Nc1ccc(O)cc1C(=O)OCC(=O)C12CC3CC(CC(C3)C1)C2,31.6µM*,0.8%,-4.1%,-65.4%,?,7.8%
O=C(Nc1cc(C(=O)NC2CCOCC2)c2c(c1)ncn2C1CCCC1)c1ccccc1,·,·,·,·,·,-0.8%
O=c1ccn(Cc2ccccc2)cc1,4.5%,1.5%,·,-9.5%[10 µM],-12.6%[9.22 µM],-1.3%
O=C(O)c1ccc(-c2ccc3cc(C45CC6CC(CC(C6)C4)C5)c(O)cc3c2)cc1,-5.5%,·,·,·,·,·
Nc1nnc(SCc2ccccc2Cl)s1,11.2µM*,-0.7%,-6.3%,-9.7%[0.074 µM],13.7%,-0.4%
CCOc1cccc(C2C=C(c3ccc4c(c3)OCO4)NC(c3cccc(Br)c3)N2)c1O (centres undefined),·,·,·,·,·,0.1%
CC(C)(CNC(=O)c1cnn(-c2nccc(-c3cc4ccccc4o3)n2)c1C1CC1)N1CCOCC1,·,·,·,·,·,0.1%
Clc1ccc2nc(-c3cccc(SC4CCCCC4)c3)c(NCc3ccccc3)n2c1,·,·,-1.7%,·,·,12.6%
O=C(Nc1cccnc1)c1sc(Nc2ccccc2)nc1-c1ccccc1,-0.1%,-0.9%,0.8%,-7.5%[10 µM],-12.1%,?
O=c1oc2ccc(Br)cc2cc1-c1nc2c(s1)CCc1ccccc1-2,·,·,·,·,·,4.5%
Cc1ccc(C)c(S(=O)(=O)/N=C2\C=C(NS(=O)(=O)c3ccccc3)C(=O)c3ccccc32)c1,-11.5%,·,-7.5%,·,·,4.4%
O=C(NN1C(=O)c2ccccc2NC1c1ccc([N+](=O)[O-])o1)c1ccccc1 (centres undefined),-20.0%,-1.2%,-1.5%,9.1%,?,2.7%
CCCCCOC(=O)C1=C(C)NC(=O)NC1c1ccc2c(c1)OCO2 (centres undefined),?,·,0.2%,·,·,-1.1%
COc1cc(OC)c(-c2c3cc(O)c(=O)cc-3oc3cc(O)c(O)cc23)cc1OC,6.0%,2.0%,?,4.7%[10 µM],3.98µM*,7.0%
CCN1CCCC1CNC(=O)c1cnn(-c2nccc(-c3cc4ccccc4o3)n2)c1C (centres undefined),·,·,·,·,·,-0.7%
Brc1ccc(N/N=C(/N=Nc2nn[nH]n2)c2ccccc2)cc1,?,-4.1%,-9.9%,-130.9%,7.08µM*,0.5%
Cc1ccccc1NC(=S)N/N=C/C(C)c1ccccc1 (centres undefined),-22.6%,-6.7%,-8.6%,4.47µM*,-1.5%,0.4%
COc1ccc(C(=O)Nc2ccccc2)cc1S(=O)(=O)Nc1ccc(Br)cc1,-14.6%,-0.8%,·,·,·,7.5%
Cc1ccc(N=Cc2ccc(O)cc2O)cc1F,-7.1%,-2.1%,0.1%,3.9%,3.16µM*,1.4%
CC(C)OC(=O)c1cc(NC(=S)Nc2ccc([N+](=O)[O-])cc2)cc(C(=O)OC(C)C)c1,-18.3%,0.0%,0.8%,-61.7%[10 µM],?,14.1µM*
CCc1nc(SCC(=O)Nc2nc3c(s2)CCCC3)c2ccccc2n1,-12.8%,-2.3%,-8.6%,25.1µM*,·,-4.7%
SMILES,Apoferritin bind,Epigenetic reg,TSG101-PTAP inh,HTT cytoprotect,HTT aggregate,PINK1 modulator
CC(=Nc1ccccc1N)c1c(C)cc(=O)n(O)c1O,-11.3%,·,·,·,·,·
COc1ccc(CCNC(=O)c2cnn(-c3nccc(-c4ccco4)n3)c2C)cc1,·,·,·,·,·,-1.0%
Cc1ncc2c(c1CNS(=O)(=O)N(C)C)CCN(C(=O)c1ccc(-c3ccc(F)cc3)cc1)C2,·,·,·,·,·,-1.1%
NS(=O)(=O)c1ccc(N=Nc2c(-c3ccccc3)[nH]n(-c3nc(-c4ccccc4)cs3)c2=O)cc1,-2.3%,1.0%,-2.2%,21.7%[10 µM],5.62µM*,-3.2%
COc1cc(/C=N/NC(=O)c2cc(-c3cccn3C)n[nH]2)cc(OC)c1OC,?,-1.2%,-6.4%,?,?,1.8%[38.3 µM]
CCSc1nnc(NC(=O)c2ccc(Br)s2)s1,-3.3%,2.4%,-5.6%,-10.6%,-23.6%,5.7%[38.3 µM]
Cc1[nH]nc2c1/C(=N/O)CC(c1ccccc1)C2 (centres undefined),-16.2%,-1.0%,-8.9%,-31.5%,12.6µM*,·
CCOC(=O)c1nc2sc3c(c2c(=O)[nH]1)CCCC3,59.5%,0.0%,-0.5%,2.1%,8.4%,0.0%
COc1ccccc1N1CCN(Cc2cc(COC(C)C)c3cccnc3c2O)CC1,?,3.55µM*,·,·,·,4.9%
O=C(N/N=C/c1ccccc1O)c1cccc(C(F)(F)F)c1,11.9%,-1.9%,-0.5%,·,2.51µM*,3.2%
Cc1cnc(SCc2ccccn2)nc1C1CCCN(C(=O)c2ccc3c(c2)OCO3)C1 (centres undefined),·,·,·,·,·,-0.8%
CN(C)c1ccc(NS(=O)(=O)c2cc(Cl)ccc2Cl)cc1,-11.7%,0.0%,1.3%,0.794µM*,?,5.9%
CCN(CC)c1ccc2cc(-c3nnc(-c4ccccc4)o3)c(=O)oc2c1,114.9%,3.16µM*,?,14.9%[10 µM],7.08µM*,22.2%
COc1cccc(CC2(CO)CCCN(S(=O)(=O)N(C)C)C2)c1 (centres undefined),-5.6%,-4.7%,-3.2%,3.6%[10 µM],4.2%[9.22 µM],0.4%
Cc1cc(-c2ccccc2)nc2cc(C(=O)N(Cc3ccccc3)Cc3ccccc3)nn12,-13.6%,-1.0%,-0.5%,15.1%[10 µM],12.6µM*,-0.6%
CCSc1nc2c(c(=O)n1Cc1ccccc1)SC(C)C2 (centres undefined),-13.4%,0.0%,-5.3%,5.1%,28.2µM*,·
Cc1onc(-c2ccccc2Cl)c1C(=O)N(C)C1CCCCC1,-10.0%,-0.9%,-0.3%,15.6%,14.1µM*,2.9%
CCS(=O)(=O)c1ccc(Sc2nncn2C)c([N+](=O)[O-])c1,-6.0%,0.0%,-1.8%,-164.7%,11.2µM*,-1.0%
CC(/C=C1\SC(=S)N(CCC(=O)Nc2nc(C)cs2)C1=O)=C\c1ccccc1,-8.3%,1.0%,-0.8%,7.5%[10 µM],17.9%[9.22 µM],39.8µM*
O=C(Cn1nc(-c2ccccc2)ccc1=O)NCc1ccc(F)cc1Cl,11.2µM*,1.6%,·,·,·,-1.6%
Fc1ccc(NCc2nnc(SCc3nnc(-c4ccccc4)o3)n2Cc2ccccc2)cc1,3.9%,-5.9%,-23.0%,19.4%[10 µM],12.6µM*,1.0%
